# Test results: the supplement of paper PMC4022240
# ± gives the standard deviation.
# T1: HaloTag-ATRX ADD domain (163-292)
# T1 chain: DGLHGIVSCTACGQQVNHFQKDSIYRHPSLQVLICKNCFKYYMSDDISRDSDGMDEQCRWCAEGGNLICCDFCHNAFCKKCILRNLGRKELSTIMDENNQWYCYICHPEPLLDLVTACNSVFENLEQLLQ
# Experiments:
# Test in all cases: peptide microarray binding signal (635 nm), min-max normalized on array (fraction of array maximum); higher = stronger binding
# Details in all cases: peptide region: H2B 7-19
# [1] = target: T1, HaloTag-ATRX ADD domain (163-292)
# Protocol: (§1)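 Histone 13-mer peptides were synthesized as cellulose conjugates with a C-terminal 20-atom PEG linker and printed in triplicate on nitrocellulose. The sequence given is the unmodified backbone; PTMs (Kme1/2/3, Kac, Sph/Tph, Rme/Rme2a/Rme2s, Rcit) are listed in the label and the 'peptide modifications' condition. Slides were probed at 4 °C for 1 h with biotin-labelled (HQ)5-HaloTag reader fusions (ATRX-ADD, ING2-PHD) then streptavidin-Alexa647, or with rabbit histone antibodies then anti-rabbit Alexa647. The mean 635 nm signal of the triplicate spots was scaled 0-1 between the lowest and highest values on each array.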
# [2] = target: HaloTag-ING2 PHD (mouse Ing2 200-280)
# Protocol: as §1
# [3] = target: anti-H3K4me3 antibody ab8580
# Protocol: as §1
# [4] = target: anti-H3K9me3 antibody ab8898
# Protocol: as §1
# [5] = peptide modifications: H2BK11ac H2BK12ac H2BK15ac H2BK16ac, binder concentration: 1:2,000 dilution
# [6] = peptide modifications: H2BK11ac H2BK12ac H2BK15ac H2BK16ac, binder concentration: 1:10,000 dilution
# [7] = peptide modifications: H2BK11ac H2BK12ac H2BK15ac, binder concentration: 1:2,000 dilution
# [8] = peptide modifications: H2BK11ac H2BK12ac H2BK15ac, binder concentration: 1:10,000 dilution
# [9] = peptide modifications: H2BK11ac H2BK12ac H2BS14ph H2BK15ac H2BK16ac, binder concentration: 1:2,000 dilution
# [10] = peptide modifications: H2BK11ac H2BK12ac H2BS14ph H2BK15ac H2BK16ac, binder concentration: 1:10,000 dilution
# [11] = peptide modifications: H2BK11ac H2BK12ac H2BS14ph H2BK15ac, binder concentration: 1:2,000 dilution
# [12] = peptide modifications: H2BK11ac H2BK12ac H2BS14ph H2BK15ac, binder concentration: 1:10,000 dilution
# [13] = peptide modifications: H2BK11ac H2BK12ac H2BS14ph, binder concentration: 1:2,000 dilution
# [14] = peptide modifications: H2BK11ac H2BK12ac H2BS14ph, binder concentration: 1:10,000 dilution
binder,measurement,setting,value
APAPKKGSKKAVT [H2B 7-19 A P A P Kac Kac G S Kac Kac A V T],peptide microarray binding signal,"[1]; peptide modifications: H2BK11ac H2BK12ac H2BK15ac H2BK16ac, binder concentration: 50 nM",0.0047 ± 0.00016
same,peptide microarray binding signal,"[1]; peptide modifications: H2BK11ac H2BK12ac H2BK15ac H2BK16ac, binder concentration: 500 nM",0.00329 ± 0.00049
same,peptide microarray binding signal,"[2]; peptide modifications: H2BK11ac H2BK12ac H2BK15ac H2BK16ac, binder concentration: 10 nM",0.00555 ± 0.00016
same,peptide microarray binding signal,"[2]; peptide modifications: H2BK11ac H2BK12ac H2BK15ac H2BK16ac, binder concentration: 100 nM",0.00524 ± 0.00027
same,peptide microarray binding signal,[3]; [5],0.000264 ± 1e-05
same,peptide microarray binding signal,[3]; [6],0.000742 ± 1.3e-05
same,peptide microarray binding signal,[4]; [5],0.000982 ± 5.2e-05
same,peptide microarray binding signal,[4]; [6],0.00167 ± 2.8e-05
APAPKKGSKKAVT [H2B 7-19 A P A P Kac Kac G S Kac K A V T],peptide microarray binding signal,"[1]; peptide modifications: H2BK11ac H2BK12ac H2BK15ac, binder concentration: 50 nM",0.00809 ± 0.00032
same,peptide microarray binding signal,"[1]; peptide modifications: H2BK11ac H2BK12ac H2BK15ac, binder concentration: 500 nM",0.0163 ± 0.00026
same,peptide microarray binding signal,"[2]; peptide modifications: H2BK11ac H2BK12ac H2BK15ac, binder concentration: 10 nM",0.0198 ± 0.0062
same,peptide microarray binding signal,"[2]; peptide modifications: H2BK11ac H2BK12ac H2BK15ac, binder concentration: 100 nM",0.0125 ± 0.0012
same,peptide microarray binding signal,[3]; [7],0.0168 ± 0.0011
same,peptide microarray binding signal,[3]; [8],0.00325 ± 0.00019
same,peptide microarray binding signal,[4]; [7],0.00323 ± 0.00057
same,peptide microarray binding signal,[4]; [8],0.00248 ± 0.00015
APAPKKGSKKAVT [H2B 7-19 A P A P Kac Kac G Sph Kac Kac A V T],peptide microarray binding signal,"[1]; peptide modifications: H2BK11ac H2BK12ac H2BS14ph H2BK15ac H2BK16ac, binder concentration: 50 nM",0.00254 ± 2.9e-05
same,peptide microarray binding signal,"[1]; peptide modifications: H2BK11ac H2BK12ac H2BS14ph H2BK15ac H2BK16ac, binder concentration: 500 nM",0.00495 ± 8.6e-05
same,peptide microarray binding signal,"[2]; peptide modifications: H2BK11ac H2BK12ac H2BS14ph H2BK15ac H2BK16ac, binder concentration: 10 nM",0.00639 ± 0.00065
same,peptide microarray binding signal,"[2]; peptide modifications: H2BK11ac H2BK12ac H2BS14ph H2BK15ac H2BK16ac, binder concentration: 100 nM",0.00163 ± 1.7e-05
same,peptide microarray binding signal,[3]; [9],0.00523 ± 0.00045
same,peptide microarray binding signal,[3]; [10],0.00126 ± 2.2e-05
same,peptide microarray binding signal,[4]; [9],0.000891 ± 6e-05
same,peptide microarray binding signal,[4]; [10],0.00098 ± 1.7e-05
APAPKKGSKKAVT [H2B 7-19 A P A P Kac Kac G Sph Kac K A V T],peptide microarray binding signal,"[1]; peptide modifications: H2BK11ac H2BK12ac H2BS14ph H2BK15ac, binder concentration: 50 nM",0.001661 ± 1.4e-05
same,peptide microarray binding signal,"[1]; peptide modifications: H2BK11ac H2BK12ac H2BS14ph H2BK15ac, binder concentration: 500 nM",0.00238 ± 7.1e-05
same,peptide microarray binding signal,"[2]; peptide modifications: H2BK11ac H2BK12ac H2BS14ph H2BK15ac, binder concentration: 10 nM",0.002447 ± 1.4e-05
same,peptide microarray binding signal,"[2]; peptide modifications: H2BK11ac H2BK12ac H2BS14ph H2BK15ac, binder concentration: 100 nM",0.000709
same,peptide microarray binding signal,[3]; [11],0.000774 ± 0.00015
same,peptide microarray binding signal,[3]; [12],0.000685 ± 7.2e-06
same,peptide microarray binding signal,[4]; [11],0.000242 ± 2.5e-06
same,peptide microarray binding signal,[4]; [12],0.000461
APAPKKGSKKAVT [H2B 7-19 A P A P Kac Kac G Sph K K A V T],peptide microarray binding signal,"[1]; peptide modifications: H2BK11ac H2BK12ac H2BS14ph, binder concentration: 50 nM",0.00197 ± 4e-05
same,peptide microarray binding signal,"[1]; peptide modifications: H2BK11ac H2BK12ac H2BS14ph, binder concentration: 500 nM",0.00252 ± 9e-05
same,peptide microarray binding signal,"[2]; peptide modifications: H2BK11ac H2BK12ac H2BS14ph, binder concentration: 10 nM",0.0046 ± 0.00019
same,peptide microarray binding signal,"[2]; peptide modifications: H2BK11ac H2BK12ac H2BS14ph, binder concentration: 100 nM",0.00163 ± 3.3e-05
same,peptide microarray binding signal,[3]; [13],0.00215 ± 8.8e-05
same,peptide microarray binding signal,[3]; [14],0.000628 ± 6.7e-06
same,peptide microarray binding signal,[4]; [13],0.000423 ± 1.8e-05
same,peptide microarray binding signal,[4]; [14],0.00075 ± 4e-05
